Results as given in PubChem BioAssay (NCI).
The panel holds about 79,000 compounds, 15% with a hit somewhere; the sample as a whole holds those more often. Calls of active or inactive are those of the source. Cut-off read from the data, not from the text of the source: active = growth inhibition above about 70%; inactive = the rest.

What was measured:
[1] = NCI Yeast Anticancer Drug Screen. Data for the rad52 strain (AID 147);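 note: 0% = growth of vehicle-treated control cultures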; details: S. cerevisiae rad52 mutant growth inhibition, stronger effect = higher value
Procedure, shortened: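 Genetically altered yeast (DNA damage repair defect) treated with compound; inhibition calculated relative to vehicle.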

[2] = NCI Yeast Anticancer Drug Screen. Data for the wt1 strain (AID 149);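 note: 0% = growth of vehicle-treated wt1 cultures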; details: S. cerevisiae wt1 strain (SPY 50644) growth inhibition, stronger effect = higher value
Procedure, shortened: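 Using yeast strain wt1, compound-induced growth inhibition was determined against vehicle-treated cultures.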

[3] = NCI Yeast Anticancer Drug Screen. Data for the rad50EPP+ strain (AID 151);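 note: 0% = growth of vehicle-treated control cultures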; details: S. cerevisiae rad50 mutant strain, stronger effect = higher value
Procedure, shortened: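 Strain rad50EPP+; compound exposure; % growth inhibition vs vehicle.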

[4] = NCI Yeast Anticancer Drug Screen. Data for the mgt1 strain (AID 153); details: S. cerevisiae mgt1 mutant growth inhibition, stronger effect = higher value
Procedure, shortened: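 Read-out: yeast growth inhibition vs vehicle control. Strain mgt1, drawn from a panel altered in DNA damage repair or cell cycle control.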

[5] = NCI Yeast Anticancer Drug Screen. Data for the rad50 strain (AID 155);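 note: 0% = growth of vehicle-only cultures of the same strain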; details: S. cerevisiae rad50 strain growth inhibition, stronger effect = higher value
Procedure, shortened: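 Relative growth inhibition (compound vs vehicle) was measured in yeast with a defined repair-gene alteration.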

[6] = NCI Yeast Anticancer Drug Screen. Data for the mec2-1 strain (AID 157); details: S. cerevisiae mec2-1 strain, stronger effect = higher value
Procedure, shortened: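 Cells of the genetically defined mec2-1 yeast strain are incubated with test compound. Inhibition of growth is calculated against vehicle-treated controls.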

[7] = NCI Yeast Anticancer Drug Screen. Data for the rad14 strain (AID 159);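 note: 0% = growth of vehicle-treated control cultures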; details: S. cerevisiae rad14 strain growth inhibition, stronger effect = higher value
Procedure, shortened: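 Screen for anticancer potential: a yeast strain altered in DNA damage repair is grown with compound, and reduced growth is quantified against vehicle controls.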

[8] = NCI Yeast Anticancer Drug Screen. Data for the sgs1 mgt1 strain (AID 161);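 note: 0% = growth of cultures given vehicle only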; details: S. cerevisiae sgs1 mgt1 strain, stronger effect = higher value
Procedure, shortened: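 Read-out: growth inhibition vs vehicle controls. Cells: mutant yeast strain deficient in DNA damage repair.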

[9] = NCI Yeast Anticancer Drug Screen. Data for the CLN2oe strain (AID 163);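 note: 0% = growth of vehicle-only control cultures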; details: S. cerevisiae CLN2oe strain, stronger effect = higher value
Procedure, shortened: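 Strain altered in cell-cycle control, incubated with compound; growth compared to solvent-treated controls.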

[10] = NCI Yeast Anticancer Drug Screen. Data for the cln2 rad14 strain (AID 165);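 note: 0% = growth equal to vehicle treated cultures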; details: S. cerevisiae cln2 rad14 strain, stronger effect = higher value
Procedure, shortened: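 The screen exposed genetically defined yeast (cln2 rad14) to test compounds and scored growth inhibition relative to vehicle-treated controls.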

[11] = NCI Yeast Anticancer Drug Screen. Data for the bub3 strain (AID 167); details: S. cerevisiae bub3 mutant strain, stronger effect = higher value
Procedure, shortened: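 Screening used yeast with an engineered genetic alteration affecting cell cycle control. Compound-exposed cultures were compared with vehicle cultures, and reduced growth was taken as inhibition.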

[12] = NCI Yeast Anticancer Drug Screen. Data for the wt2 strain (AID 169);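 note: 0% = growth of vehicle-treated yeast cultures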; details: S. cerevisiae wt2 strain growth inhibition, stronger effect = higher value
Procedure, shortened: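 Steps: yeast strain treated with compound; growth recorded; inhibition calculated relative to cultures given vehicle alone.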

[13] = NCI Yeast Anticancer Drug Screen. Data for the mlh1 strain (AID 171);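 note: 0% = growth of vehicle-treated control cultures of the same strain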; details: S. cerevisiae mlh1 strain growth inhibition, stronger effect = higher value
Procedure, shortened: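 Yeast screen: mutant strain plus compound, growth scored against vehicle control wells.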

[14] = NCI Yeast Anticancer Drug Screen. Data for the sgs1 strain (AID 173);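 note: 0% = growth of vehicle-only control cultures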; details: S. cerevisiae sgs1 mutant, stronger effect = higher value
Procedure, shortened: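 Inhibition of yeast growth served as the measure. The mutant strain was treated with each compound, and growth was normalised to cultures receiving vehicle alone.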

[15] = NCI Yeast Anticancer Drug Screen. Data for the mlh1 rad18 strain (AID 175); details: S. cerevisiae mlh1 rad18 strain growth inhibition, stronger effect = higher value
Procedure, shortened: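 Compound-treated yeast growth, normalised to vehicle controls. Strain bears defined DNA repair mutations.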

[16] = NCI Yeast Anticancer Drug Screen. Data for the rad18 strain (AID 177); details: S. cerevisiae rad18 mutant growth inhibition, stronger effect = higher value
Procedure, shortened: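 Inhibition values reflect reduced yeast growth compared with vehicle-treated controls, using a strain engineered with a DNA damage repair defect.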

[17] = at 5.0 µM (retest, dose inferred, filed as 0.5)
[18] = at 50.0 µM (retest, dose inferred, filed as 5.0)

Measured: growth inhibition

CCCCCCCCN1COCC(COc2ccccc2C)OC1 (stereo unspecified)
inactive: [1]; at 1.2 µM -3% | [1]; at 3.7 µM 0% | [1]; at 11.0 µM 1% | [1]; at 33.0 µM 13% | [2]; at 1.2 µM -1% | [2]; at 3.7 µM -1% | [2]; at 11.0 µM 2% | [2]; at 33.0 µM 8% | [3]; at 1.2 µM -7% | [3]; at 3.7 µM -4% | [3]; at 11.0 µM -2% | [3]; at 33.0 µM 11% | [3]; at 100.0 µM 18% | [4]; at 1.2 µM -1% | [4]; at 3.7 µM -2% | [4]; at 11.0 µM 0% | [4]; at 33.0 µM 5% | [5]; at 1.2 µM -2% | [5]; at 3.7 µM -4% | [5]; [17] 0% | [5]; at 11.0 µM 3% | [5]; at 33.0 µM 5% | [5]; [18] 5% | [6]; at 1.2 µM -4% | [6]; at 3.7 µM -4% | [6]; [17] 3% | [6]; at 11.0 µM -6% | [6]; at 33.0 µM 2% | [6]; [18] -7% | [7]; at 1.2 µM 0% | [7]; at 3.7 µM 1% | [7]; at 11.0 µM 1% | [7]; at 33.0 µM 22% | [8]; [17] -1% | [8]; [18] 1% | [9]; at 1.2 µM -4% | [9]; at 3.7 µM 0% | [9]; at 11.0 µM -58% | [9]; at 33.0 µM 9% | [10]; [17] 20% | [10]; [18] 44% | [10]; at 50.0 µM 55.2% | [11]; at 1.2 µM -9% | [11]; at 3.7 µM -7% | [11]; [17] -25% | [11]; at 11.0 µM 5% | [11]; at 33.0 µM 15% | [11]; [18] 1% | [12]; at 1.2 µM -1% | [12]; at 3.7 µM 0% | [12]; at 11.0 µM 0% | [12]; at 33.0 µM 13% | [13]; at 1.2 µM -1% | [13]; at 3.7 µM 0% | [13]; at 11.0 µM 0% | [13]; at 33.0 µM -17% | [14]; at 1.2 µM -3% | [14]; at 3.7 µM -2% | [14]; at 11.0 µM 0% | [14]; at 33.0 µM 22% | [15]; [17] -8% | [15]; [18] -2% | [16]; at 1.2 µM -15% | [16]; at 3.7 µM -4% | [16]; at 11.0 µM 4% | [16]; at 33.0 µM 11%
active: [1]; at 100.0 µM 99% | [2]; at 100.0 µM 96% | [4]; at 100.0 µM 99% | [5]; at 50.0 µM 97.3% | [5]; at 100.0 µM 99% | [6]; at 50.0 µM 85.3% | [6]; at 100.0 µM 99% | [7]; at 100.0 µM 99% | [8]; at 50.0 µM 93.3% | [9]; at 100.0 µM 99% | [11]; at 50.0 µM 76.5% | [11]; at 100.0 µM 98% | [12]; at 100.0 µM 99% | [13]; at 100.0 µM 99% | [14]; at 100.0 µM 99% | [15]; at 50.0 µM 95% | [16]; at 100.0 µM 99%

COc1ccc(C(C)c2cc3c(cc2OCC(C)=O)OCO3)cc1 (stereo unspecified)
active: [1]; at 100.0 µM 73% | [5]; at 100.0 µM 84% | [6]; at 100.0 µM 73% | [9]; at 100.0 µM 76% | [11]; at 100.0 µM 86% | [12]; at 100.0 µM 75% | [13]; at 100.0 µM 76% | [14]; at 100.0 µM 77% | [16]; at 100.0 µM 84%
inactive: [1]; at 1.2 µM -3% | [1]; at 3.7 µM 0% | [1]; at 11.0 µM 1% | [1]; at 33.0 µM -1% | [2]; at 1.2 µM -2% | [2]; at 3.7 µM -3% | [2]; at 11.0 µM -5% | [2]; at 33.0 µM -8% | [2]; at 100.0 µM 49% | [3]; at 1.2 µM -3% | [3]; at 3.7 µM 1% | [3]; at 11.0 µM 3% | [3]; at 33.0 µM 12% | [3]; at 100.0 µM 11% | [4]; at 1.2 µM -3% | [4]; at 3.7 µM -2% | [4]; at 11.0 µM -4% | [4]; at 33.0 µM -7% | [4]; at 100.0 µM 42% | [5]; at 1.2 µM 2% | [5]; at 3.7 µM 45% | [5]; [17] 1% | [5]; at 11.0 µM 26% | [5]; at 33.0 µM 9% | [5]; [18] 14% | [5]; at 50.0 µM -11.3% | [6]; at 1.2 µM -3% | [6]; at 3.7 µM -1% | [6]; [17] -5% | [6]; at 11.0 µM 0% | [6]; at 33.0 µM -4% | [6]; [18] 7% | [6]; at 50.0 µM -15.1% | [7]; at 1.2 µM -2% | [7]; at 3.7 µM -3% | [7]; at 11.0 µM -3% | [7]; at 33.0 µM 1% | [7]; at 100.0 µM 38% | [8]; [17] -4% | [8]; [18] 35% | [8]; at 50.0 µM 9.55% | [9]; at 1.2 µM -4% | [9]; at 3.7 µM -3% | [9]; at 11.0 µM -2% | [9]; at 33.0 µM -10% | [10]; [17] -6% | [10]; [18] 9% | [10]; at 50.0 µM -48.7% | [11]; at 1.2 µM 2% | [11]; at 3.7 µM 8% | [11]; [17] 5% | [11]; at 11.0 µM 17% | [11]; at 33.0 µM 40% | [11]; [18] 66% | [11]; at 50.0 µM -26.4% | [12]; at 1.2 µM -3% | [12]; at 3.7 µM 4% | [12]; at 11.0 µM -5% | [12]; at 33.0 µM -6% | [13]; at 1.2 µM -3% | [13]; at 3.7 µM -4% | [13]; at 11.0 µM -4% | [13]; at 33.0 µM -3% | [14]; at 1.2 µM -3% | [14]; at 3.7 µM -2% | [14]; at 11.0 µM -1% | [14]; at 33.0 µM -4% | [15]; [17] -5% | [15]; [18] 45% | [15]; at 50.0 µM 11.4% | [16]; at 1.2 µM -2% | [16]; at 3.7 µM 2% | [16]; at 11.0 µM 6% | [16]; at 33.0 µM 11%

CC1C(c2ccccc2)SC(=N)N1C (stereo unspecified)
inactive: [1]; at 1.2 µM -1% | [1]; at 3.7 µM -3% | [1]; at 11.0 µM -2% | [1]; at 33.0 µM -1% | [1]; at 100.0 µM -4% | [2]; at 1.2 µM -1% | [2]; at 3.7 µM -1% | [2]; at 11.0 µM -2% | [2]; at 33.0 µM -1% | [2]; at 100.0 µM -1% | [3]; at 1.2 µM -2% | [3]; at 3.7 µM -2% | [3]; at 11.0 µM -2% | [3]; at 33.0 µM 0% | [3]; at 100.0 µM -1% | [4]; at 1.2 µM -1% | [4]; at 3.7 µM 0% | [4]; at 11.0 µM 0% | [4]; at 33.0 µM -1% | [4]; at 100.0 µM -1% | [5]; at 1.2 µM -2% | [5]; at 3.7 µM -46% | [5]; [17] 0% | [5]; at 11.0 µM -55% | [5]; at 33.0 µM -4% | [5]; [18] 51% | [5]; at 50.0 µM -19.9% | [5]; at 100.0 µM -4% | [6]; at 1.2 µM 0% | [6]; at 3.7 µM -1% | [6]; [17] 6% | [6]; at 11.0 µM -1% | [6]; at 33.0 µM -1% | [6]; [18] 46% | [6]; at 50.0 µM -5.6% | [6]; at 100.0 µM -1% | [7]; at 1.2 µM 1% | [7]; at 3.7 µM 2% | [7]; at 11.0 µM 2% | [7]; at 33.0 µM 3% | [7]; at 100.0 µM 2% | [8]; [17] 12% | [8]; [18] 54% | [8]; at 50.0 µM -5.35% | [9]; at 1.2 µM 4% | [9]; at 3.7 µM 1% | [9]; at 11.0 µM 4% | [9]; at 33.0 µM 4% | [9]; at 100.0 µM -2% | [10]; [17] 1% | [10]; [18] 56% | [10]; at 50.0 µM 23.4% | [11]; at 1.2 µM -3% | [11]; at 3.7 µM -2% | [11]; [17] -2% | [11]; at 11.0 µM -3% | [11]; at 33.0 µM -3% | [11]; [18] -7% | [11]; at 50.0 µM -4.4% | [11]; at 100.0 µM 0%
